Compound activity: PubChem, NMMLSC
Myeloid diff MLP = myeloid differentiation induction. ER-HoxA9 myeloid progenitors, lysozyme-GFP differentiation, flow cytometry. calls only at 10 µM. actives 1% (n = 360,000);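 active = normalized GFP-positive differentiation at or above the plate's own cutoff, the solvent-only control mean plus 3 SD; inconclusive = no clear call, values can overlap the other calls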;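 note: cells exposed to compound for four days before flow analysis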
MEP2 TOR yeast = yeast TOR pathway MEP2-GFP modulation. S. cerevisiae MEP2-GFP strain, flow cytometry GFP, 3 h; 100% = DMSO control level. GFP response vs DMSO, % at 10 µM. actives 0.51% (n = 330,000). AID 2016;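 active = GFP response versus DMSO above a set limit, roughly screen mean plus 3 SD, cut at about 180% in these data; inconclusive = fewer than 70 cells counted for a yeast strain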;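 note: median GFP fluorescence of the barcode-gated MEP2-GFP cells per well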
AGP1 TOR yeast = yeast TOR pathway AGP1-GFP modulation; actives 0.02% (n = 320,000); GFP response vs DMSO, % at 10 µM; S. cerevisiae AGP1-GFP multiplex flow cytometry, 3 h; GFP as percent of DMSO wells;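 active = GFP response relative to DMSO above a set limit, near screen average plus 3 SD, cut at about 150% in these data; inconclusive = fewer than 70 cells counted for the yeast strain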;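 note: median GFP channel fluorescence of the gated AGP1 strain per well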
LAP4 TOR yeast = modulators of TOR pathway LAP4-GFP in S. cerevisiae; GFP response vs DMSO, % at 10 µM; actives 0.34% (n = 320,000); S. cerevisiae LAP4-GFP multiplex, flow cytometry GFP, 3 h; median GFP as percent of DMSO wells; AID 2023;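 active = GFP response vs DMSO above a set limit, about the screen mean plus 3 SD, cut at about 150% in these data; inconclusive = under 70 cell events counted for the yeast strain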
RPL19A TOR yeast = yeast TOR pathway RPL19A-GFP modulation; S. cerevisiae RPL19A-GFP strain, flow cytometry, 3 h; stronger effect = lower value; percent response vs DMSO, % at 10 µM; actives 0.3% (n = 330,000); AID 2025;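 active = percent response vs DMSO below 50%; inconclusive = fewer than 70 events counted for the yeast strain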;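 note: median channel GFP fluorescence of the barcoded RPL19A-GFP strain; ratio of sample median GFP to plate DMSO average so 100% = DMSO; lower means less RPL19A-GFP as with rapamycin TOR inhibition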
CIT2 TOR yeast = yeast TOR pathway CIT2-GFP modulation; S. cerevisiae CIT2-GFP strain, flow cytometry, 3 h; 100 means same as DMSO wells; actives 0.065% (n = 320,000); GFP response vs DMSO, % at 10 µM;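 active = GFP response relative to DMSO above a set limit, near the screen mean plus 3 SD, cut at about 150% in these data; inconclusive = Fewer than 70 cells measured for a yeast strain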;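 note: ratio of well median GFP fluorescence to mean of DMSO wells on the plate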
The depositor's hits bear a star; i = inactive; ? = inconclusive; . = no result given; + = active, no number; [ ] = another dose, or the depositor's remark. Shown are actives, neighbours in structure and some others; about 1.8% of the full set was active somewhere.

SMILES | Myeloid diff MLP | MEP2 TOR yeast | AGP1 TOR yeast | LAP4 TOR yeast | RPL19A TOR yeast | CIT2 TOR yeast
COc1ccccc1NC(=O)COc1ccc(Br)cc1CNC1CCCC1 | i | 107 | 104 | 103 | 104 | 101
O=C(CNC(=O)c1ccc2c(c1)OCO2)N/N=C(Br)/C=C/c1ccccc1 | + | 104 | 99 | 103 | 100 | 101
COC(=O)c1cccc(NC(=O)CC2C(=O)NCCN2C(=O)Nc2ccccc2)c1 (configuration not stated) | i | 105 | 97 | 110 | 97 | 96
COC(=O)C(CSCc1ccccc1)NC(=O)CSc1nc(C)cc(=O)[nH]1 (configuration not stated) | i | 100 | 101 | 100 | 98 | 99
CSc1nc(N)nc(SCC(=O)Nc2cccc(F)c2)c1C#N | i | 102 | 98 | 95 | 97 | 100
CC1=C/C(=C\C=C(C#N)C#N)N(C)c2ccccc21 | + | 134 | 110 | 140 | 105 | 126
COc1ccc(/C=N/Nc2nnc(C)n2N)cc1OC(C)=O | i | 192* | 115 | 125 | 103 | 109
Cc1c(NC(=O)C(C)OC(=O)c2ccc(Br)o2)c(=O)n(-c2ccccc2)n1C (configuration not stated) | i | 109 | 121 | 109 | 107 | 120
CCN(CC)c1ccc2cc(-c3nnc(-c4ccccc4)o3)c(=O)oc2c1 | + | 95 | 81 | 97 | 89 | 83
COc1ccc(C(=O)Oc2c(CN3CCOCC3)cc(Cl)c3cccnc23)cc1 | . | 95 | 96 | 109 | 90 | 96
CCCNC(=O)c1ccc(N2CCC3(CC2)CC(c2ccccc2)=NO3)c(NC(=O)c2ccccc2)c1 | + | 89 | 72 | 98 | 93 | 66
COc1ccc(-c2cc(=O)n(-c3nc4ccccc4[nH]3)[nH]2)cc1 | i | 102 | 78 | 181* | 81 | 88
CC(=O)Nc1cccc(-c2ccnc3c2CC(C)(C(=O)NCc2ccc(F)c(F)c2)O3)c1 (configuration not stated) | + | . | . | . | . | .
Cc1ccc(NS(=O)(=O)c2ccc3c(c2)NC(=O)C(C)C(=O)N3)cc1C (configuration not stated) | i | 100 | 101 | 96 | 98 | 112
N#C/C(=C\c1ccc(N2CCCCC2)o1)C(=O)Nc1cccc(Br)c1 | + | 112 | 98 | 99 | 99 | 109
CCOC(=O)c1[nH]c2ccc(Cl)cc2c1NC(=O)/C=C/c1ccc2c(c1)OCO2 | i | 101 | 88 | 90 | 102 | 86
Cc1oc(/N=C/c2ccc(F)cc2)c(C#N)c1C | i | 106 | 103 | 102 | 102 | 103
COc1ccc(NC(=S)NC(=O)c2ccccc2Cl)cc1 | i | 177*[may fluoresce violet] | 18 | 93 | 79 | ?
Cc1ccc(C(=O)N/C(=C\c2ccc(Cl)cc2)C(=O)NCCN2CCOCC2)cc1 | i | 361*[may fluoresce violet] | ? | 80 | 53 | ?
CCOC(=O)c1nn(-c2ccc(OCC)cc2)c2nc(-c3cccc(OC)c3)c(C#N)c(=O)n12 | i | 106 | 98 | 99 | 106 | 104
CCCC(=O)Nc1cccc(NC(=O)c2ccccc2Br)c1 | i | 286*[may fluoresce violet] | ? | 96 | 34*[may fluoresce violet] | ?
COc1cccc(OCCSc2nnc3sc4ccccc4n23)c1 | i | 96 | 90 | 110 | 96 | 97
COc1ccc(N(CC(=O)Nc2cccc(C(C)=O)c2)S(C)(=O)=O)cc1OC | i | 93 | 100 | 94 | 98 | 104
COc1ccc(S(=O)(=O)Cc2ccccc2)cc1N | + | 103 | 113 | 108 | 107 | 105
Oc1c(Br)cc(Br)cc1/C=N/c1nc2c(s1)CCCC2 | i | 90 | 15 | 103 | 47*[may fluoresce violet] | ?
SMILES | Myeloid diff MLP | MEP2 TOR yeast | AGP1 TOR yeast | LAP4 TOR yeast | RPL19A TOR yeast | CIT2 TOR yeast
COCCn1c(SCC(=O)c2c(N)n(C3CC3)c(=O)[nH]c2=O)nnc1-c1ccc(Cl)cc1 | i | 105 | 105 | 99 | 107 | 98
CC(C)(C)C1CCC2(CC1)C(C#N)=C(SCC(=O)Nc1ccccc1)NC(=O)C2C#N (configuration not stated) | i | 92 | 102 | 92 | 97 | 99
CCOc1ccc(C2C(C#N)=C(N)SC(N)=C2C#N)cc1OCC | + | 104 | 103 | 102 | 100 | 106
COc1ccc(S(=O)(=O)N2CCOCC2)cc1NC(=O)COc1ncnc2ccccc12 | i | 95 | 91 | 76 | 100 | 101
CC(C)N1CCc2c(sc(NC(=O)c3ccco3)c2C(N)=O)C1 | + | 96 | 99 | 103 | 97 | 93
COc1cc(NC(=O)CSc2nnnn2-c2ccccc2)cc(OC)c1OC | i | 111 | 107 | 107 | 102 | 107
CCc1ccc(NC(=O)c2cc(C)no2)cc1 | i | 106 | 100 | 100 | 100 | 92
CCCCN1C(=O)C2Cc3c([nH]c4ccccc34)CN2C1=S (configuration not stated) | + | 140 | 100 | 133 | 98 | 100
CCOc1ccc(N2C(=O)CS/C2=C(\C(Cl)=C(Cl)Cl)[N+](=O)[O-])cc1 | + | 93 | 94 | 100 | 92 | 94
CCOC(=O)c1cc2nc(Nc3ccc(OC)cc3)sc2s1 | + | 103 | 97 | 102 | 98 | 100
COc1ccc(CNC(=O)COc2ccc(F)cc2)cc1 | i | 103 | 113 | 102 | 102 | 99
N#Cc1c(NC(=O)c2cccnc2)sc2c1CCC2 | + | 105 | 99 | 118 | 107 | 99
S=c1nc(Cc2ccccc2)[nH]c2ccccc12 | + | 91 | 91 | 113 | 87 | 87
CCN1Cc2c(/C=C/c3ccccc3)nc3ccc(OC)cc3c2N(c2cccc(Cl)c2)C1 | + | 110 | 93 | 99 | 100 | 103
COc1ccc(NC(=O)CN(C)S(=O)(=O)c2cnc[nH]2)cc1OC | i | 121 | ? | 77 | 25*[may fluoresce violet] | ?
CC1CC(=O)Nc2ccccc2N1S(=O)(=O)c1ccc(C(F)(F)F)cc1 (configuration not stated) | ? | 111 | 115 | 108 | 95 | 162*[may fluoresce green]
Cc1ccc(C(=O)OC2CCN(c3ccc([N+](=O)[O-])cc3)CC2)cc1 | i | 239*[may fluoresce violet] | ? | ? | 42*[may fluoresce violet] | ?
CC1Nc2ccc(C(=O)NC3CCCCC3)cc2NC1=O (configuration not stated) | + | 100 | 105 | 97 | 105 | 110
Cc1cc(C)cc(N(CCC#N)C(=O)COC(=O)c2ccccc2SCC(=O)N2CCCC2)c1 | i | 100 | 84 | 90 | 108 | 89
Nc1ccc2c3c(cccc13)-c1ccccc1-2 | + | . | . | . | . | .
